Screening results as filed in PubChem BioAssay.
MITF primary = blocks human microphthalmia-associated transcription factor. O75030. inhibition, % at 2.6 µM. AlphaScreen MITF homodimerization, bead proximity signal. hit rate 0.91% among 650,000. AID 1259374; in the data active = inhibition above about 50%;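 note: 0% = vehicle wells with protein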
TEAD-YAP block = TEAD-YAP interaction inhibition; inhibition, % at 9.12 µM; hit rate 1.4% among 640,000; HEK-TIYL cells, TEAD-Gal4/YAP UAS-luciferase luminescence; AID 1259422; in the data active = inhibition above about 32%;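 note: 0% = median of test compound wells and 100% = reference inhibitor wells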
FBW7 act = activators of human E3 ligase FBW7; Q969H0; AlphaScreen FBW7–phospho-cyclin E peptide binding, activator screen; hit rate 0.13% among 650,000; normalized activity (activation), % at 26.1 µM; in the data active = normalized activity above about 1.9%;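 note: purified mutant Fbw7 with reduced substrate affinity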
Target sequence (Q969H0 whole entry, looked up): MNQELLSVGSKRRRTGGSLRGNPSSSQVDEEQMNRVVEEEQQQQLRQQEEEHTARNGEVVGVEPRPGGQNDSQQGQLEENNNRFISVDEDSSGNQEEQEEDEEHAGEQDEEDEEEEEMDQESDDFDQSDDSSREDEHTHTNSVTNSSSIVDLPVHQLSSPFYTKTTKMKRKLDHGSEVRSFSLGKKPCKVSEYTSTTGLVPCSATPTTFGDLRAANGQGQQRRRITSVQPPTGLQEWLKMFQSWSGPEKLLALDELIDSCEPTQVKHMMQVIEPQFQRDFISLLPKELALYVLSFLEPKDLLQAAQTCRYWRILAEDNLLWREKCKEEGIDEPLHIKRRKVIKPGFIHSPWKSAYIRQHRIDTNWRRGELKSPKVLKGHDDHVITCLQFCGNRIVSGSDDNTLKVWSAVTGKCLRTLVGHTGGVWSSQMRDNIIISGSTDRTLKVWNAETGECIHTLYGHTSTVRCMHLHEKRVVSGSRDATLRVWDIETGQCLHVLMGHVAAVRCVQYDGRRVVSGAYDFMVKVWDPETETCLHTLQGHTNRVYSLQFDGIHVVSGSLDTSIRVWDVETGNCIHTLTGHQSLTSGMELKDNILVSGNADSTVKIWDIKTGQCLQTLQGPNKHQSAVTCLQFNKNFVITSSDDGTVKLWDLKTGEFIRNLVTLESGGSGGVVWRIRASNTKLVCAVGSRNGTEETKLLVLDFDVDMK
GPR151 activ = human GPR151 activation; hit rate 1% among 650,000; activation, % at 11.2 µM; PathHunter beta-arrestin GPR151 cells, luminescence; AID 1508602; Q8TDV0; in the data active = activation above about 4.9%;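 note: 0% = median of compound wells and 100% = cells with positive control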
GPR151 confirm = confirmation of human GPR151 activators; shares compounds with GPR151 activ; GPR151 PathHunter beta-arrestin cells, luminescence, 90 min; % of EA-reagent control over plate median; activation, % at 11.2 µM; 6,700 tested, under 10 active; AID 1508609;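 active = mean percent activation across replicates above the confirmation screen cutoff of 4.91%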
GPR119 counter = activates human GPR119 in a GPR151 counter-screen; shares compounds with GPR151 activ; GPR119 PathHunter beta-arrestin cells, luminescence, 90 min; 0 = compound-well median, 100 = enzyme-acceptor control; activation, % at 11.2 µM; hit rate 0.3% among 6,700; AID 1508611;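 active = mean percent activation in the counterscreen above 29.09%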;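 note: counterscreen on off-target GPR119 to flag nonselective hits from the GPR151 activator screen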
The depositor's hits bear a star; x = no result given; ! = a repeat was not active. In the library only some 3.4% were active in any assay of this set; here they are far more common.

SMILES	MITF primary	TEAD-YAP block	FBW7 act	GPR151 activ	GPR151 confirm	GPR119 counter
CCOc1c(S(=O)(=O)NCc2ccco2)ccc(Cl)c1Cl	13	5	0	6.3*	-2	-15
COc1ccc(C#C[C@@H]2C=C[C@H](OC(C)=O)[C@@H](COC(C)=O)O2)cc1	-8	x	0	9.3*!	1	-5
O=C(NC1CCCCCC1)c1ccc(-n2c(=S)[nH]c3ccccc3c2=O)cc1	-3	-6	0	0	x	x
COc1ccc(N2CCN(S(=O)(=O)c3ccccc3F)CC2)cc1	6	4	0	-1	x	x
CCOc1ccc(C(=O)NC2CC(C)(C)NC(C)(C)C2)cc1OCC	12	11	0	12*	-1	-10
CCOc1ccc(NC(=O)C(Sc2ccccc2)c2ccccc2)c([N+](=O)[O-])c1 (stereo unspecified)	7	-14	0	6.1*	1	18
COc1ccc(CCN2CCC(NCc3cccc(N(C)C)c3)CC2)cc1	13	5	0	5.5*!	0	-4
COc1ccc2ccccc2c1CN1CCN(CC(C)(C)C)C(CCO)C1 (stereo unspecified)	11	-3	0	7.7*	0	-7
CCOc1c(Cl)cc(C(=O)O)cc1OC	-23	-1	0	6.4*	1	13
COC(=O)c1ccc(Nc2nccc(-c3ccccc3)n2)cc1	6	-22	0	-2	x	x
CCc1nc(SCC(=O)c2ccc(OC)c(C)c2)n[nH]1	2	-8	0	-1	x	x
O=C(Nc1ccccc1)Nc1snnc1C(=O)O	14	1	1	-3	x	x
O=S(=O)(CCOc1ccccc1)Nc1ccc2c(c1)Cc1ccccc1-2	7	-10	0	2	x	x
O=C(CCc1ccccc1)Nc1ccccc1C(=O)NCc1ccccc1	-5	-3	0	8.0*	0	13
Cc1cc(C)cc(NC(=O)c2ccc(Cl)c(Cl)c2)c1	-14	-11	0	5.4*	0	-4
O=C(C1CN(Cc2ccco2)CCN1)N1CCCC1 (stereo unspecified)	14	13	0	0	x	x
CNC(=O)c1cc(N2CCOCC2)ccc1Nc1cc(Nc2ccc3c(c2)CC(=O)N3)ncc1C(F)(F)F	-11	18	0	-1	x	x
CCOc1ccc(C(=O)NCC2CCCN2S(=O)(=O)c2ccccc2)cc1 (stereo unspecified)	4	-8	0	5.6*	0	-14
Cc1ccc([N+](=O)[O-])cc1S(=O)(=O)Nc1ccc(N)cc1	9	-1	0	-1	x	x
COC(=O)CSc1nnc2c3c(C)c(C)sc3nc(C(C)C)n12	1	0	0	0	x	x
CC(C)COCC(O)CCC(=O)NNC(=S)Nc1ccccc1 (stereo unspecified)	2	-5	0	6.5*	1	14
COc1cccc(-c2nc(C3CCCN3C(=O)CCCC(=O)O)n3ccccc23)c1 (stereo unspecified)	-17	-9	-1	5.7*	1	6
CCc1ccc(OCC(=O)N(Cc2ccc(Cl)cc2)C2CCS(=O)(=O)C2)cc1 (stereo unspecified)	-11	-6	0	-1	x	x
Cn1c(=O)c2c(nc(Br)n2CCN2CCOCC2)n(C)c1=O	4	1	0	0	x	x
COc1cccc(COC(=O)c2n[nH]c3ccccc23)c1	5	-15	0	6.9*	-1	-9
SMILES	MITF primary	TEAD-YAP block	FBW7 act	GPR151 activ	GPR151 confirm	GPR119 counter
COc1ccc(Cl)cc1NC(=O)c1sc2nc3n(c(=O)c2c1C)CCCC3	-4	0	0	-3	x	x
CCOC(=O)c1[nH]c(C)c(C(=O)Nc2ccc(OC)cc2)c1C	-1	-4	0	-1	x	x
O=C(N/N=C/c1cccc(OC(=O)c2ccco2)c1)c1ccncc1	8	-2	0	-1	x	x
CC(C)CNc1nnnc2c1cnn2-c1ccccc1	-3	-39	0	9.6*	1	4
Cc1cc(Cl)ccc1OCC(=O)NNC(=O)c1ccc([N+](=O)[O-])cc1Cl	11	2	0	0	x	x
Cc1cc(C)nc(N2CCC(C(=O)Nc3ccc(Cl)cc3Cl)CC2)n1	6	-9	0	9.5*	0	7
CN1CCCc2cc(CN3CCC4(CC3)CC4C(=O)Nc3ccc4c(c3)OCO4)ccc21 (stereo unspecified)	-2	-1	0	4.9*	0	-6
CCSc1nc(-c2cccs2)nc2c1c(=O)n(C)c(=O)n2C	-8	-4	0	5	x	x
Cc1ccc(NC(=O)c2cccc(S(=O)(=O)Nc3cccc(C(=O)O)c3)c2)cc1	-11	8	0	6.4*	-1	-1
Cc1oc(-c2c(F)cccc2Cl)[n+]([O-])c1C	6	-5	0	-1	x	x
CC1CCc2c(sc(NC(=O)Nc3ccc(Cl)cc3)c2C(N)=O)C1 (stereo unspecified)	12	2	0	0	x	x
COc1ccccc1OCc1nc2ccc(-c3cn[nH]c3)cc2c(=O)[nH]1	19	-4	0	0	x	x
CCOC(=O)c1c(N)sc(C(=O)Nc2ccccc2C)c1C	-12	-17	0	-1	x	x
O=S(=O)(c1ccc(N2CCCC(C(F)(F)F)C2)nc1)N1CCCC1 (stereo unspecified)	-2	-4	0	5.8*	0	3
COC(=O)c1cc2ccc3c(c2oc1=O)CN(Cc1ccco1)CO3	5	-10	0	0	x	x
CCOCCCNC(=O)C(NC(=O)C1CCC(=O)N1)c1ccccc1 (stereo unspecified)	-12	-2	0	5.6*	0	16
S=C(Nc1ccc2c(c1)OCO2)N1CCN(c2ncccn2)CC1	3	-5	0	6.6*	0	-7
O=c1c2ccccc2cnn1CCOc1ccc(Cl)cc1	-4	-40	0	4.9*	0	-4
CCN1C(=O)C(CC(=O)Nc2ccc(OC)cc2)N(Cc2cccs2)C1=S (stereo unspecified)	1	-1	0	5.9*	1	9
O=C(NCC12CC3CC(CC(C3)C1)C2)c1cccnc1Cl	6	-4	0	1	x	x
O=C(CCN1C(=O)c2ccccc2C1=O)Nc1cc([N+](=O)[O-])ccc1O	-14	3	0	5.8*	0	10
O=C1COc2cc(S(=O)(=O)Nc3ccc(F)cc3)ccc2N1	7	-6	0	6.7*	1	0
COc1ccc(OC)c(CNCc2c(C(=O)O)c(C)n(Cc3ccccc3C)c2C)c1	24	6	0	1	x	x
CCOc1cccc(C2NC(=O)NC(C)=C2C(=O)OC2CCCCCC2)c1 (stereo unspecified)	6	-11	0	5.7*	0	3
Cc1ccc(C(=O)NN=C2CCN(C)CC2)cc1	-20	-10	0	0	x	x
